# Assay: caspase-8 TRAIL sensitization, hit retest, confirmation, cell-based, NB7+caspase-8, with/without TRAIL, luminescence panel (AID 651596)
# Settings: NB7 neuroblastoma + caspase-8, without TRAIL, luminescence viability, without TRAIL, mean of runs, at 10 µM
row,Compound,activity
1,O=C(/C=C/c1ccc2c(c1)OCO2)Nc1cccnc1,76.2%
2,CN(NC(=O)c1cccc(Cl)c1)c1nc(-c2ccccc2)nnc1C(F)(F)F,39.9%
3,CC(C)c1ccc2c(c1)CC[C@H]1[C@](C)(CN)CCC[C@]21C,97.2%
4,CC(=O)c1ccc(NC(=O)Nc2ccccc2)cc1,68.3%
5,Nc1ccc(-c2nc3ncccc3o2)c(Cl)c1,32.2%
6,O=C(CCl)N1CCN(S(=O)(=O)c2ccc3c(c2)CCC3)CC1,97.1%
7,Nc1c(C(=O)Nc2nc3ccccc3s2)sc2nc(-c3cccs3)ccc12,98.7%
8,CC(C)(C)c1ccc(C(=O)Nc2cnccn2)cc1,82.2%
9,Cn1c2ccccc2c(=O)c2ccc(C#CC3(O)CCCCC3)cc21,83.4%
10,Cc1ccc(-c2ccccc2NC(=O)CCl)o1,64.3%
11,Cc1ccc(NC2=Nc3ccccc3CS2)cc1,38%
12,Cc1cc(=O)[nH]c2nnc(-c3ccc(Cl)cc3)n12,78.6%
13,CC(=O)n1cc(N(C(=O)CCl)c2ccc(Cl)cc2)c2ccccc21,98.9%
14,CCOC(=O)N1CCN(C(=O)CSCC(=O)Nc2nc(-c3ccc(-c4ccccc4)cc3)cs2)CC1,68%
15,O=C(Nc1c(Cl)cc2c(c1Cl)Cc1cc([N+](=O)[O-])ccc1-2)C(Cl)Cl,94.9%
16,Cc1ccc(/C=C/C2=NN(C)C(=O)CC2)cc1,40.1%
17,CCCc1cc(=O)[nH]c(SCC(=O)Nc2cc(S(=O)(=O)N3CCCCC3)ccc2C)n1,-4.17%
18,Cc1cc(C(=O)COC(=O)c2n[nH]c3ccccc23)c(C)n1C,55.9%
19,COc1ccc(C(=O)/C=C/Nc2cccc(O)c2)cc1,42.4%
20,Cc1cccc(NC(=O)c2cc3ccccc3c(=O)o2)n1,68.3%

row,Compound,activity
1,O=C1C(=Cc2ccc(Cl)cc2)CCc2ccccc21,78.7%
2,COC(=O)c1ccc2nc(-c3cccc(N)c3)cn2c1,67.8%
3,Cc1cccc(NC(=O)c2cnc3ccccn3c2=O)c1,62.9%
4,Cc1cc(-c2ccccc2)nc(N/N=C/c2ccccc2)n1,50.3%
5,Cc1cc(C)cc(C(=O)Nc2nc3ccccc3[nH]2)c1,72.5%
6,O=C(NC(=S)Nc1ccccn1)c1ccc(-c2ccccc2)cc1,72.8%
7,CN(C(=O)c1ccc(NC(=O)Cc2cccc(NC(=O)C3CCCN(S(=O)(=O)c4cccc([N+](=O)[O-])c4)C3)c2)cc1)C1CC1 (stereo not given),36.1%
8,O=C(/C=C/c1ccccc1Cl)Nc1cccc(O)c1,42.2%
9,COc1ccc(-c2cc3nc(C)cc(N)n3n2)cc1,86.5%
10,CCN(CC)S(=O)(=O)c1cccc(NC(=O)Nc2cccc(C(F)(F)F)c2)c1,53%
11,O=C(NNC(=O)c1cc(OCC(F)(F)F)ccc1OCC(F)(F)F)c1cccc(C(F)(F)F)c1,44.2%
12,CC(C)CC(=O)Nc1nc2c(c(=O)[nH]1)CCCC2,66.5%
13,Cc1occc1C(=O)O/N=C(\N)c1ccccc1,92.8%
14,CC(C)(C)c1ccc(/C=N/NC(=O)c2ccccn2)cc1,75%
15,Cc1nn(-c2ccccc2)c(Cl)c1CN(C(=O)CCl)c1ccc(Cl)cc1,99.6%
16,C#CC(=O)N(c1ccc(OC)c(OC)c1)C(C(=O)NC1CCCC1)c1cccs1 (stereo not given),99.5%
17,Cc1ccc(C(=O)N/C(=C\c2ccc(-c3ccccc3[N+](=O)[O-])o2)C(=O)NCCCN(C)C)cc1,31.6%
18,O=C(Cn1c2ccccc2c(=O)c2ccccc21)N/N=C/c1cc([N+](=O)[O-])ccc1N1CCCCCC1,48%
19,COc1ccccc1C/C(N)=N/OC(=O)c1cccc([N+](=O)[O-])c1,69.6%
20,CC1(C(=O)N/N=C/c2c(F)c(F)c(F)c(F)c2F)CC1(Cl)Cl (stereo not given),98.4%

# Source: PubChem BioAssay
